± gives the standard deviation of the averaged measurements.
Columns and labels:
Test in all cases: relative enzymatic activity vs untreated control (fraction); higher = less inhibition
Conditions in all cases: 100 µM; incubation time: 2 h at 37 C
DNA gyrase = test system: DNA gyrase
Procedure: (§1)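 In vitro enzymatic inhibition assays (ProFoldin kits) for 12 purified essential E. coli enzymes or complexes, each treated with 218 active antibacterial compounds at 100 µM for 2 h at 37°C. Read-outs were fluorescence or absorbance (phosphate detection, dye binding), converted to activity via standard curves and expressed relative to untreated DMSO controls.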

DNA helicase = DNA helicase (UniProt P0ACB1)
Procedure: as §1

DNA ligase = DNA ligase (UniProt B1XA82)
Procedure: as §1

DNA polymerase = DNA polymerase (UniProt P10443)
Procedure: as §1

DNA primase = DNA primase (UniProt P0ABS7)
Procedure: as §1

GlmU = GlmU (UniProt A7ZTU1)
Procedure: as §1

Guanlyate kinase = Guanlyate kinase (UniProt Q0TBG1)
Procedure: as §1

MurA = MurA (UniProt Q3YX52)
Procedure: as §1

MurD = target: T1, MurD (UniProt P14900)
T1 sequence (whole entry): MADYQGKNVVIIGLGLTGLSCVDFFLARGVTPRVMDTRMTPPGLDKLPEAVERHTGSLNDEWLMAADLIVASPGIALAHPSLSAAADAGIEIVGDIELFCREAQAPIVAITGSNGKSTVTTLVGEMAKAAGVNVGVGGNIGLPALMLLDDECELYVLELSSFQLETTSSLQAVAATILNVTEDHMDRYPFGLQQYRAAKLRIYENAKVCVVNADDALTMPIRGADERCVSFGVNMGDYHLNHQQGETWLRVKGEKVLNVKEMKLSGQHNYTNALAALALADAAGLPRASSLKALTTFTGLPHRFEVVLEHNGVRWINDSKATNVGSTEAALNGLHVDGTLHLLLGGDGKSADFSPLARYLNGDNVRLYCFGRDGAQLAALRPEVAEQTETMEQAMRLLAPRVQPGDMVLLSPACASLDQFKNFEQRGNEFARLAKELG
Procedure: as §1

MurF = target: T2, MurF (UniProt P11880)
T2 sequence (whole entry): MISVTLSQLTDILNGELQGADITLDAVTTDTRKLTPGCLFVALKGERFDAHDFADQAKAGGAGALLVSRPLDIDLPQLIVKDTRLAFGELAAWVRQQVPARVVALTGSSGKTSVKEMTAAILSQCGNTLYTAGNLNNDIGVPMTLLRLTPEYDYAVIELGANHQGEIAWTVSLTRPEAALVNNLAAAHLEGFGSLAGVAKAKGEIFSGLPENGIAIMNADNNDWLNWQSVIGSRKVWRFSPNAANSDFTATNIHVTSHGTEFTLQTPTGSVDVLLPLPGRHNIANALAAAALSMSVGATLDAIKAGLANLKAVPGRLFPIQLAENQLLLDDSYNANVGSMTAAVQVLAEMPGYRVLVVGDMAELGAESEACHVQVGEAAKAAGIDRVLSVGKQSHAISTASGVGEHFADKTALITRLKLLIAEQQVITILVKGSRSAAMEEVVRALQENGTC
Procedure: as §1

RNA polymerase = test system: RNA polymerase
Procedure: as §1

Sequence of GlmU (A7ZTU1 whole entry, looked up): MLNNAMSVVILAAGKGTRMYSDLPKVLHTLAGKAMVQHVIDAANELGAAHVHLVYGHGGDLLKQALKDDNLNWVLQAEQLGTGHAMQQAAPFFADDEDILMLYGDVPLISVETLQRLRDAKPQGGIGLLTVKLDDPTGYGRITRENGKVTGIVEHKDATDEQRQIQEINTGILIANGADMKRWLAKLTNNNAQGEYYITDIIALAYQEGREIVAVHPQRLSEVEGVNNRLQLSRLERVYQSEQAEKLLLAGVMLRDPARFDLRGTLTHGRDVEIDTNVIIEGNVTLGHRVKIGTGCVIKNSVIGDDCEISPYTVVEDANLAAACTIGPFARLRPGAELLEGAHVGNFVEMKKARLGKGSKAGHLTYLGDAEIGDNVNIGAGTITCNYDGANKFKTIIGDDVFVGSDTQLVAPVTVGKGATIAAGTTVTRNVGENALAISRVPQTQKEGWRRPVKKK
Sequence of DNA primase (P0ABS7 whole entry): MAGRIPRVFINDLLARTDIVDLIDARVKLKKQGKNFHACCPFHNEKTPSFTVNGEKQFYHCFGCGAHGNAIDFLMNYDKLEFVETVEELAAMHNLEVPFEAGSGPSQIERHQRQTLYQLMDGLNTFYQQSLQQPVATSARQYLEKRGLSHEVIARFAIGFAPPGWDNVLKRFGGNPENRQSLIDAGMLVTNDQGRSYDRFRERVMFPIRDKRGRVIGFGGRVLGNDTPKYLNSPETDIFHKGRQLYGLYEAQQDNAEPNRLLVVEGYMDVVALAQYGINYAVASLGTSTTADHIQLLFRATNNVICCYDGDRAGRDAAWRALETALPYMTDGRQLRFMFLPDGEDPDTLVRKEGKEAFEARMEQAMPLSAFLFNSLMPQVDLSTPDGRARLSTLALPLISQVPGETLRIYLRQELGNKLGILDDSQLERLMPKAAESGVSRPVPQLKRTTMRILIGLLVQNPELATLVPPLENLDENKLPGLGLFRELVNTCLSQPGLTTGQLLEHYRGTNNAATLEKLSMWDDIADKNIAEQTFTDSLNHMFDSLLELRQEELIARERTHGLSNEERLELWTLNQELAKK
Sequence of DNA polymerase (P10443 whole entry): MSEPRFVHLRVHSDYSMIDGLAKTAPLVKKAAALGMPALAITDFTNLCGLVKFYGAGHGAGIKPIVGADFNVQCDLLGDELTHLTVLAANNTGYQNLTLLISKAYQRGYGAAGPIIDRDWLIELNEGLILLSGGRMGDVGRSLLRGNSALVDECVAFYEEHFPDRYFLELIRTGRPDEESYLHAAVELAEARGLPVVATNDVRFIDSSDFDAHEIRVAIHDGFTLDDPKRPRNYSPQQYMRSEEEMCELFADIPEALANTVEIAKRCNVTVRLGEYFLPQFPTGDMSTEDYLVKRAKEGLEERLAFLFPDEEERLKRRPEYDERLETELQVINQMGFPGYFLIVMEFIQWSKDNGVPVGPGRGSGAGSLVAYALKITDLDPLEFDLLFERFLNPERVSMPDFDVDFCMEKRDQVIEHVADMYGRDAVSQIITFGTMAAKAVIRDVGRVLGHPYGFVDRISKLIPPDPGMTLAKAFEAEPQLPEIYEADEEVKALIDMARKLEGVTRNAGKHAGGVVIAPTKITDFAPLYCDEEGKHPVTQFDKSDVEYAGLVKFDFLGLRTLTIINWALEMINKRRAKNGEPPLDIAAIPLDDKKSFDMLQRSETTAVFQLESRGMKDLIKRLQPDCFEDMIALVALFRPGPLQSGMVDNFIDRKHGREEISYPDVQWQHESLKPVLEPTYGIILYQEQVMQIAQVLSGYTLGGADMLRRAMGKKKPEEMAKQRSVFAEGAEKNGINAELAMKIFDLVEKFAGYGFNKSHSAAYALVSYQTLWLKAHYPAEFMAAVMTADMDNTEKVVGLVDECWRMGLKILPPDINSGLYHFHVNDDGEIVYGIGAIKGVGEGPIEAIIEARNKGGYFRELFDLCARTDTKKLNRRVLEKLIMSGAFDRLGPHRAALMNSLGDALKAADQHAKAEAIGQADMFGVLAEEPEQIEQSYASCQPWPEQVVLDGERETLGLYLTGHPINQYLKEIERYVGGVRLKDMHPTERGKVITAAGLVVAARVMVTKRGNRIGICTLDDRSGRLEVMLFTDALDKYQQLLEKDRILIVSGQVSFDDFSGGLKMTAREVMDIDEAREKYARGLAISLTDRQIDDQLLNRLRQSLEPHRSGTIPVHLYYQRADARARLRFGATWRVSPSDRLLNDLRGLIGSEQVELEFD
Sequence of MurA (Q3YX52 whole entry): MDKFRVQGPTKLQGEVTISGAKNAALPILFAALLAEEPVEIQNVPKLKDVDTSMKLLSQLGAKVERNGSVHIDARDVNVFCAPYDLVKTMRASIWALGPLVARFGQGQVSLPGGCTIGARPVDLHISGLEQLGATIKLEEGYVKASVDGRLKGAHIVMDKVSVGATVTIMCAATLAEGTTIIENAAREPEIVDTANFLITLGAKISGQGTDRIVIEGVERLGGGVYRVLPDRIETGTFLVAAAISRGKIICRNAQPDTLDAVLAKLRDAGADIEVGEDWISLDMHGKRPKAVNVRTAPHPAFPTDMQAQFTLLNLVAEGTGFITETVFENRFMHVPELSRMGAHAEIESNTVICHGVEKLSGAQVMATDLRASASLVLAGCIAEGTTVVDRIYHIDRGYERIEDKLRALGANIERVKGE
Sequence of Guanlyate kinase (Q0TBG1 whole entry): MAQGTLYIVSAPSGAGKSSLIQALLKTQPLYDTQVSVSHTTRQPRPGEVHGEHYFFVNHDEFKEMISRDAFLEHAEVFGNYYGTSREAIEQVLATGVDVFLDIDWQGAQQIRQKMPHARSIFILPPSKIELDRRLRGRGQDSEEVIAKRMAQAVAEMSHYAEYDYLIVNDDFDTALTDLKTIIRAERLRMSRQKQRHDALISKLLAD
Sequence of DNA helicase (P0ACB1 whole entry): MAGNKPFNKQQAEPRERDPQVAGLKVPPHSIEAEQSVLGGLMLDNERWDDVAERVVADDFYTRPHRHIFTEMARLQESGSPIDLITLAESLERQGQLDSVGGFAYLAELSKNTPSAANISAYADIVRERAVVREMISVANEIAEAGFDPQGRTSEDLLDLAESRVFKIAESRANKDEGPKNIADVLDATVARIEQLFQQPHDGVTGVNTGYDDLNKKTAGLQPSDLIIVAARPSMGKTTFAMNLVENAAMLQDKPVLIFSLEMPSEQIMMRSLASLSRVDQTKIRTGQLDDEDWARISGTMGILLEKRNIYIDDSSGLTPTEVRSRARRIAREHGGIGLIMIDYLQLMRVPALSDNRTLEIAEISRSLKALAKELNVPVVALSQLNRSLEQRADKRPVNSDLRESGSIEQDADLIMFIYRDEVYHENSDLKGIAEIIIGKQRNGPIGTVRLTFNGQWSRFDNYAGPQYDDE
Sequence of DNA ligase (B1XA82 whole entry): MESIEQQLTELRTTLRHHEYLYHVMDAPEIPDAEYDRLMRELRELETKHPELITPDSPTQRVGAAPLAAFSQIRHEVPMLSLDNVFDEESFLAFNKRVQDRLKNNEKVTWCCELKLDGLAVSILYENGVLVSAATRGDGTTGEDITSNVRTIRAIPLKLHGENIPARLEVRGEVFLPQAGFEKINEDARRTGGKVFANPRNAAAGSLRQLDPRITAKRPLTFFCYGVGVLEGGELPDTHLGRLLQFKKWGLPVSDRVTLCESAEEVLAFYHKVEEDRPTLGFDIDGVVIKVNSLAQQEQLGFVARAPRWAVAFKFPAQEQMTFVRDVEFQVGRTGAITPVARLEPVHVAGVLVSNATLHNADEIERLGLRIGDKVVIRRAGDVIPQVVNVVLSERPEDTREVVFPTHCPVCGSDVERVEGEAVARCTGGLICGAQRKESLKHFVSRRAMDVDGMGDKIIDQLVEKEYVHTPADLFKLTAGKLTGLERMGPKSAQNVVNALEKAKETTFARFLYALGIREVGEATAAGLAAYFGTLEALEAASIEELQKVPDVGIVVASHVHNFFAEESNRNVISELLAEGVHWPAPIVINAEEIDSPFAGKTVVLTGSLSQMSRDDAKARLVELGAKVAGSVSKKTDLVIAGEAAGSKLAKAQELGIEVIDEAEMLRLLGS

Row | Compound | relative enzymatic activity (DNA gyrase) | relative enzymatic activity (DNA helicase) | relative enzymatic activity (DNA ligase) | relative enzymatic activity (DNA polymerase) | relative enzymatic activity (DNA primase) | relative enzymatic activity (GlmU) | relative enzymatic activity (Guanlyate kinase) | relative enzymatic activity (MurA) | relative enzymatic activity (MurD) | relative enzymatic activity (MurF) | relative enzymatic activity (RNA polymerase)
1 | CN(C)C1C(O)=C(C(N)=O)C(=O)C2(O)C(O)=C3C(=O)c4c(O)cccc4C(C)(O)C3CC12.Cl (stereo not drawn) | 0.904 ± 0.27 | 0.696 ± 0.28 | 1.03 ± 0.033 | 1.37 ± 0.52 | 0.711 ± 0.17 | 0.9683 ± 0.0011 | 1.05 ± 0.046 | 0.712 ± 0.038 | 0.627 ± 0.43 | 0.964 ± 0.2 | 0.857 ± 0.014
2 | CNC1C(O)C(NC)C2OC3(O)C(=O)CC(C)OC3OC2C1O.Cl.Cl (stereo not drawn) | 0.963 ± 0.22 | 0.484 ± 0.0079 | 1.07 ± 0.22 | 1.35 ± 0.45 | 0.693 ± 0.19 | 1.02 ± 0.015 | 0.421 ± 0.021 | 0.4888 ± 0.0032 | 0.533 ± 0.35 | 0.898 ± 0.16 | 0.871 ± 0.064
3 | COC1C=COC2(C)Oc3c(C)c(O)c4c(O)c(c(C=NN5CCN(C6CCCC6)CC5)c(O)c4c3C2=O)NC(=O)C(C)=CC=CC(C)C(O)C(C)C(O)C(C)C(OC(C)=O)C1C (stereo not drawn) | 0.305 ± 0.28 | 0.66 ± 0.082 | 0.866 ± 0.13 | 0.952 ± 0.37 | 0.647 ± 0.093 | 0.259 ± 0.016 | 0.435 ± 0.013 | 0.144 ± 0.12 | 0.132 ± 0.046 | 0.4854 ± 0.0039 | 0.0856 ± 0.00076
4 | CCCCCCCCCCCCC[N+](C)(C)Cc1ccccc1.O.[Cl-] | 0.0515 ± 0.073 | 0.0193 ± 0.00021 | 0.811 ± 0.32 | 0.208 ± 0.0053 | 0.482 ± 0.019 | 0.157 ± 0.036 | 0.171 ± 0.062 | 0.051 ± 0.015 | 0.115 ± 0.035 | 0.102 ± 0.021 | 0.32 ± 0.068
5 | C[C@H]1[C@H](NC(=O)/C(=N\OC(C)(C)C(=O)O)c2csc(N)n2)C(=O)N1S(=O)(=O)O | 0.898 ± 0.25 | 0.534 ± 0.15 | 0.815 ± 0.086 | 1.23 ± 0.28 | 0.8444 ± 0.0011 | 1.04 ± 0.031 | 1.04 ± 0.021 | 0.47 ± 0.14 | 0.623 ± 0.45 | 1.13 ± 0.55 | 0.869 ± 0.072
6 | N[C@@H]1[C@H]2CN(c3nc4c(cc3F)c(=O)c(C(=O)O)cn4-c3ccc(F)cc3F)C[C@@H]12 | 0.0708 ± 0.1 | 0.354 ± 0.0078 | 1.04 ± 0.084 | 1.14 ± 0.23 | 0.689 ± 0.063 | 0.912 ± 0.029 | 0.937 ± 0.033 | 0.596 ± 0.17 | 0.555 ± 0.39 | 0.928 ± 0.22 | 0.783 ± 0.071
7 | CC[C@H]1OC(=O)C[C@@H](O)[C@H](C)[C@@H](O[C@@H]2O[C@H](C)C[C@H](N(C)C)[C@H]2O)[C@@H](CC=O)C[C@@H](C)C(=O)/C=C/[C@]2(C)O[C@H]2[C@@H]1C | 0.781 ± 0.33 | 0.296 ± 0.13 | 0.912 ± 0.064 | 1.17 ± 0.26 | 0.854 ± 0.017 | 1.0039 ± 0.00034 | 0.968 ± 0.11 | 0.673 ± 0.17 | 0.55 ± 0.38 | 1.06 ± 0.2 | 0.864 ± 0.08
8 | CC(=O)OCC1=C(C(=O)[O-])N2C(=O)C(NC(=O)Cc3cccs3)C2SC1.[Na+] (stereo not drawn) | 0.626 ± 0.6 | 0.395 ± 0.012 | 1.26 ± 0.12 | 1.09 ± 0.26 | 0.713 ± 0.036 | 1 ± 0.084 | 0.974 ± 0.057 | 0.0754 ± 0.023 | 0.597 ± 0.38 | 0.958 ± 0.23 | 0.622 ± 0.13
9 | O=[N+]([O-])c1ccc(O)c2ncccc12 | 0.501 ± 0.24 | 0.584 ± 0.12 | 0.808 ± 0.033 | 0.979 ± 0.076 | 0.759 ± 0.023 | 1.03 ± 0.047 | 0.765 ± 0.026 | 0.291 ± 0.12 | 0.588 ± 0.39 | 0.989 ± 0.21 | 0.7483 ± 0.0011
10 | CCn1cc(C(=O)O)c(=O)c2cc(F)c(N3CCN(C)CC3)cc21.CS(=O)(=O)O | 0.0308 ± 0.043 | 0.573 ± 0.14 | 1.16 ± 0.29 | 1.27 ± 0.33 | 0.843 ± 0.025 | 0.944 ± 0.037 | 0.919 ± 0.11 | 0.696 ± 0.11 | 0.589 ± 0.41 | 1.109 ± 0.0024 | 0.862 ± 0.089
11 | CC[C@H]1OC(=O)[C@H](C)[C@@H](O[C@H]2C[C@@](C)(OC)[C@@H](O)[C@H](C)O2)[C@H](C)[C@@H](O[C@@H]2O[C@H](C)C[C@H](N(C)C)[C@H]2O)[C@](C)(O)C[C@@H](C)CN(C)[C@H](C)[C@@H](O)[C@]1(C)O | 0.608 ± 0.34 | 0.527 ± 0.072 | 0.871 ± 0.086 | 1.04 ± 0.12 | 0.836 ± 0.027 | 0.99 ± 0.031 | 0.865 ± 0.079 | 0.746 ± 0.079 | 0.58 ± 0.37 | 0.95 ± 0.23 | 0.897 ± 0.19
12 | COC1(NC(=O)C2SC(=C(C(N)=O)C(=O)O)S2)C(=O)N2C(C(=O)O)=C(CSc3nnnn3C)CSC21 (stereo not drawn) | 0.705 ± 0.46 | 0.463 ± 0.027 | 1.47 ± 0.23 | 1.18 ± 0.25 | 0.683 ± 0.18 | 0.99 ± 0.066 | 0.994 ± 0.02 | 0.0627 ± 0.021 | 0.618 ± 0.43 | 0.974 ± 0.2 | 0.871 ± 0.07
13 | CN(C)CCC=C1c2ccccc2COc2ccc(CC(=O)O)cc21.Cl | 0.496 ± 0.7 | 0.368 ± 0.047 | 0.922 ± 0.04 | 1.08 ± 0.18 | 0.755 ± 0.041 | 0.899 ± 0.041 | 0.935 ± 0.11 | 0.616 ± 0.29 | 0.566 ± 0.38 | 1.1 ± 0.024 | 0.7995 ± 0.0059
14 | N[C@H]1CCN(c2nc3c(cc2F)c(=O)c(C(=O)O)cn3-c2ccc(F)cc2F)C1 | 0.206 ± 0.29 | 0.461 ± 0.041 | 0.91 ± 0.23 | 1.17 ± 0.24 | 0.774 ± 0.035 | 0.955 ± 0.026 | 0.852 ± 0.12 | 0.521 ± 0.22 | 0.586 ± 0.39 | 0.924 ± 0.25 | 0.929 ± 0.12
15 | O=C([O-])CCC(=O)OCC(NC(=O)C(Cl)Cl)C(O)c1ccc([N+](=O)[O-])cc1.[Na+] (stereo not drawn) | 1.05 ± 0.13 | 0.463 ± 0.053 | 0.965 ± 0.047 | 1.27 ± 0.34 | 0.718 ± 0.2 | 1.02 ± 0.042 | 1.025 ± 0.0099 | 0.872 ± 0.038 | 0.578 ± 0.37 | 0.957 ± 0.19 | 0.838 ± 0.064
16 | CCN1CCN(c2cc3c(cc2F)c(=O)c(C(=O)O)cn3C2CC2)CC1 | 0.0177 ± 0.025 | 0.462 ± 0.018 | 1.05 ± 0.34 | 1.15 ± 0.22 | 0.617 ± 0.12 | 1 ± 0.11 | 0.894 ± 0.05 | 0.659 ± 0.029 | 0.59 ± 0.4 | 0.88 ± 0.13 | 0.808 ± 0.02
17 | COC1C=COC2(C)Oc3c(C)c(O)c4c(O)c(c5c(nc6cc(C)ccn65)c4c3C2=O)NC(=O)C(C)=CC=CC(C)C(O)C(C)C(O)C(C)C(OC(C)=O)C1C (stereo not drawn) | 0.733 ± 0.23 | 0.703 ± 0.32 | 1.12 ± 0.24 | 1.11 ± 0.24 | 0.8 ± 0.047 | 0.746 ± 0.032 | 0.583 ± 0.0086 | 0.423 ± 0.046 | 0.417 ± 0.28 | 0.788 ± 0.15 | 0.106 ± 0.0026
18 | CC(C)[C@@H](CC[C@@H](C)[C@H]1CC[C@H]2[C@@H]3[C@H](O)C[C@H]4C[C@@H](NCCCNCCCCN)CC[C@]4(C)[C@H]3CC[C@]12C)OS(=O)(=O)O | 1.22 ± 0.062 | 0.08494 ± 0.00041 | 0.712 ± 0.095 | 0.0811 ± 0.015 | 0.432 ± 0.11 | 0.899 ± 0.069 | 0.231 ± 0.024 | 0.17 ± 0.006 | 0.6 ± 0.42 | 0.896 ± 0.23 | 0.14 ± 0.012

Source: the supplement of paper PMC9446081
